Only some compounds are listed: those with a hit (about 15% of all), similar ones and a draw of the others.
ALOX12 inh – Primary qHTS assay for inhibitors of human arachidonate 12S-lipoxygenase (ALOX12): Round 2; Polyunsaturated fatty acid lipoxygenase ALOX12 (Homo sapiens), P18054; purified 12hLO, xylenol orange hydroperoxide absorbance; Potency, µM (highest dose often 108 µM), most hits filed as inhibitors; 580,000 tested, 1.1% active; AID 1671190, 2021
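Purified human 12hLO (150 nM final) in 25 mM Hepes, 0.01% Triton X-100, pH 7.0 was preincubated 15 min at room temperature with compound. Then 40 uM arachidonic acid was added, 30 min. Hydroperoxide was read by Fe-XO absorbance ratio 573/405 nm.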
VP16 counter – VP16 counterscreen qHTS for inhibitors of ROR gamma transcriptional activity; Drosophila S2 Gal4-VP16 UAS-luciferase, luminescence, 20 h; Potency, µM (series often up to 53.6 µM), most hits filed as inhibitors; 310,000 tested, 3.5% active;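 further: Gal4-VP16 expression switched on by copper sulfate through the metallothionein promoter; nearly all actives have a fitted effect of over 50% in size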
TDP1 cell CPT – qHTS for Inhibitors of human tyrosyl-DNA phosphodiesterase 1 (TDP1): qHTS in cells in presence of CPT; chicken DT40 Tdp1-/-;hTDP1 cells + 20 nM CPT, ATP luminescence, 48 h; Potency, µM (titrated, usually from 46.2 µM), most hits filed as inhibitors; 420,000 tested, 12% active; further: nearly all actives have a fitted effect of over 55% in size
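Chicken DT40 Tdp1-/- cells complemented with human TDP1, 400 cells/well, exposed to compounds plus 20 nM camptothecin for at least 48 h at 37 C; viability read as ATP content by CellTiter-Glo luminescence.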
ELG1 DNA repair – qHTS screen for small molecules that inhibit ELG1-dependent DNA repair in human embryonic kidney (HEK293T) cells expressing luciferase-tagged ELG1. HEK293T ELG1-luciferase reporter, luminescence, 16 h; DNA damage induced by 5-fluorouridine. Potency, µM (highest dose often 46.1 µM), most hits filed as inhibitors. 330,000 tested, 2.3% active. AID 504467, 2011; further: nearly all actives have a fitted effect of over 55% in size
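Luminescence from the luciferase reporter, measured 30 min after ONE-Glo reagent at room temperature, was the read-out. Beforehand, 2,000 cells per well were exposed for 16 hr at 37 °C to 5-fluorouridine together with compound or vehicle.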
RORg inh – qHTS for inhibitors of ROR gamma transcriptional activity. Nuclear receptor ROR-gamma (Mus musculus), P51450. Drosophila S2 Gal4-RORgamma UAS-luciferase reporter, 20 h. Potency, µM (highest dose often 53.6 µM), hits mostly inhibitors. 310,000 tested, 5.4% active. AID 2551, 2010; further: nearly all actives have a fitted effect of over 60% in size
Target sequence (P51450 whole entry, looked up, the tested form may be a part): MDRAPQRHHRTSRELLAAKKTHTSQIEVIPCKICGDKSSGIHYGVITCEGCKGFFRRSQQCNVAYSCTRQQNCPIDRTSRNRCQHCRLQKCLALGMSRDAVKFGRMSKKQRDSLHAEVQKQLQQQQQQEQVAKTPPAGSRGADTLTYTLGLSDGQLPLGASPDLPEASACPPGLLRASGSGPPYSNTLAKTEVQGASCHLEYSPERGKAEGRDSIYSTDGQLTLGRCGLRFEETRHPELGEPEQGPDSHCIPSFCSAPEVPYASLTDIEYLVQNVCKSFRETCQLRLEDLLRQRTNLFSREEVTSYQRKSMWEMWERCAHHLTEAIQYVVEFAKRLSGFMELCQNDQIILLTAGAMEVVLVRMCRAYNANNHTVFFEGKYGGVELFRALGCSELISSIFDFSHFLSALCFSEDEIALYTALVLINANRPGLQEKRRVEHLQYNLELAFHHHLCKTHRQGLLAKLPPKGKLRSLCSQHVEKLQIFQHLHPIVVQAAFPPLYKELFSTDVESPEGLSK
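Luciferase reporter read in Schneider cells carrying Gal4-RORγ (mouse) and UAS-Photinus luciferase; cells given compound 1 h before 700 uM copper sulfate induction, then incubated 20 h at ambient temperature.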
DT40 TDP1 no CPT – qHTS for Inhibitors of human tyrosyl-DNA phosphodiesterase 1 (TDP1): qHTS in cells in absence of CPT; 420,000 tested, 15% active; DT40 Tdp1-/- hTDP1 cells, no CPT, ATP luminescence, 48 h; Potency, µM (highest dose often 46.2 µM), actives largely listed as inhibitors; further: nearly all actives have a fitted effect of over 55% in size
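Seeded 400 DT40-hTDP1 cells/well (vehicle DMSO, no 20 nM CPT); pinned compounds; ≥48 hr at 37 °C; CellTiter-Glo luminescence as viability measure.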
Numbers stand for hits; . = inactive; ? = inconclusive; / = no result shown; ! = not active in a repeat; [ ] = remark or other dose. The call rests on the fitted dose curve; in most records, active means well fitted curve in the direction sought with a large enough effect; inconclusive means small, poorly fitted or top-dose-only effect, or another doubt; inactive means no such curve, though single readings can be large; an effect the other way counts as inactive or inconclusive.

SMILES | ALOX12 inh | VP16 counter | TDP1 cell CPT | ELG1 DNA repair | RORg inh | DT40 TDP1 no CPT
CCOC(=O)C1=C(CC)Nc2ccccc2N=C1NC(=O)c1ccc(C)c(S(=O)(=O)N2CCOCC2)c1 | . | / | 16µM | ? | / | ?
CCCCc1nc2ccccc2c(NC(=O)CNC(C)(C)C)c1CCC | ? | . | ? | / | . | ?
COc1ccc(Sc2ccc(-c3nc4cnccn4c3NC3CCCCC3)cc2OC)cc1 | . | / | 15µM | ? | / | 13µM
Cc1cc(C(=O)Nc2cc(C(F)(F)F)ccc2N2CCOCC2)no1 | . | . | . | ? | . | .
CCN(CC)S(=O)(=O)NCc1ccnc(OCc2ccccc2)c1 | . | / | / | / | / | /
Cc1ccc2c(C(=O)NC3CC3)cnn2c1 | . | / | / | / | / | /
C=CCn1c(NCc2ccc(OC)cc2)nc2ccccc21 | . | . | . | ? | . | .
COc1cc(C(=O)Nc2ccc(-c3nc4cc(C)ccc4o3)c(O)c2)cc(OC)c1OC | . | . | 11.6µM | ? | 3.55µM | 8.2µM
COc1cc(NC(=O)Cn2c(=O)nc(-c3ccccc3F)c3cc(Cl)ccc32)cc(OC)c1 | ? | / | 15µM | / | / | 10µM
O=C(CSCc1ccc(Br)cc1)Nc1ccccc1C(=O)N1CCOCC1 | . | / | ? | / | / | 16.4µM
COc1ccc(NC(=O)/C(Cl)=C(/Cl)S(=O)Cc2ccc(Cl)cc2)cn1 (stereo not drawn) | ? | 2.8µM | 0.13µM | ? | 0.79µM | 0.26µM
COc1ccccc1-c1[nH]nc2ncc(-c3ccnn3C)nc12 | . | / | / | / | / | /
CCNc1nc(C#N)nc(N2CCOCC2)n1 | / | / | ? | / | / | 13µM
CSc1ccccc1NC(=O)Nc1ccc(F)c(Cl)c1 | ? | . | ? | ? | . | ?
COc1cccc(CNC(=O)Cn2nc(C)c3c(C)n(-c4ccc(C)cc4)nc3c2=O)c1OC | . | . | . | . | . | .
c1ccc(-c2ccc(-c3ccccn3)nn2)nc1 | . | 8.9µM | / | ? | 5.6µM | /
O=C(Nc1ccc(Cl)cc1)N1CCC2(CC1)CCN(Cc1cccs1)c1ccccc1O2 | . | / | / | / | / | /
COc1ccc(/C=C/C(=O)c2ccncc2)c2ccccc12 | ? | ? | 23µM | . | ? | 16µM
COc1ccc(/C=N/NC(=O)CNC(=O)/C=C/c2ccccc2OC)cc1 | . | . | . | . | . | .
Cc1ccc(C(=O)OC(C)C(=O)NC2CCCCC2C)cc1S(=O)(=O)N1CCCCC1 (stereo not drawn) | . | . | 18.4µM | ? | . | ?
C/C(=N\NC(=S)NC(C)C)c1ccc2c(c1)OCCO2 | ? | 4.5µM | 1.3µM | . | 2µM | 6.5µM
COCC1CN(C)CC12CCN(Cc1ccsc1)CC2 (stereo not drawn) | . | / | / | / | / | /
COc1cccc(C(=O)NCCC2CCN(C(=O)Nc3cccc(C)c3)CC2)c1 | . | / | / | / | / | /
CC(=O)Nc1ccc(NC(=O)C(Cl)(Cl)Cl)cc1 | . | / | / | / | / | /
CC(C)NS(=O)(=O)c1ccc(Cl)c(C(=O)NCc2ccc(-c3nc4ccccc4s3)o2)c1 | 16µM | / | / | / | / | /
SMILES | ALOX12 inh | VP16 counter | TDP1 cell CPT | ELG1 DNA repair | RORg inh | DT40 TDP1 no CPT
OC1CCCN(c2ccc(-c3nc(-c4cccc(C(F)(F)F)c4)no3)cn2)C1 (stereo not drawn) | . | / | / | / | / | /
Cc1cccc(N2CCN(C(=O)c3ccccc3NC(=O)C3CC=CCC3C(=O)O)CC2)c1 (stereo not drawn) | . | . | ? | . | . | 5.8µM
O=C(N/N=C\c1ccc(CN(Cc2ccc(Cl)cc2)S(=O)(=O)c2ccccc2)o1)C(=O)Nc1ccc(F)cc1 | . | . | ? | . | . | 15µM
O=S(=O)(c1cccc(C(F)(F)F)c1)N1CCC(n2cnnc2C2CC2)CC1 | . | / | / | / | / | /
CC(O)(c1cccnc1)c1nc(/C=C/c2ccccc2)cs1 (stereo not drawn) | . | / | ? | / | / | 21µM
CCCCCCc1cc2cc(-c3nnc(-c4ccccc4OC)o3)c(=O)oc2cc1O | . | ? | ? | 7.3µM | . | 16µM
CC(NC(=O)C(C)N1CCN(S(=O)(=O)c2ccccc2)CC1)c1ccccc1 (stereo not drawn) | ? | / | . | . | / | .
CC(/C=N/n1c(-c2ccc(Cl)cc2)n[nH]c1=S)=C\c1ccco1 | 32µM | 4µM | ? | . | 3.2µM | ?
CCOC(=O)c1c(C)oc2nc(C)nc(NCC3CCN(Cc4cccc(C)c4)CC3)c12 | . | / | . | / | / | .
NC(=O)CN1CCCC(C(=O)N2CCC(O)(c3cccnc3)CC2)C1 (stereo not drawn) | . | / | / | / | / | /
CCn1ncc(N2CCCC(CC(=O)N3CCN(c4ccccc4)CC3)C2)cc1=O (stereo not drawn) | . | / | / | / | / | /
COc1ccc(C(N)=S)cc1 | . | ? | . | . | 12.6µM | .
CCNc1c(NC(=O)Cc2ccc(F)cc2)c(=O)oc2ccccc12 | . | / | / | / | / | /
Cc1cc(C)c2[nH]c(=S)cc(C)c2c1 | 6.3µM! | ? | . | ? | . | .
COC(=O)[C@@H]1Cc2ncn(C)c2CN1S(=O)(=O)c1ccc(OC)cc1 | 32µM | / | / | / | / | /
COc1ccc2c(c1)c(C(=O)CNc1nc(C)cs1)c(C)n2C | 8.9µM | . | ? | ? | . | 21µM
CSc1cccc(NC(=O)Cn2c(N3CCC(C)CC3)nc(C)cc2=O)c1 | . | / | / | / | / | /
Cc1nc(NCCc2cnc[nH]2)c2oc3ccccc3c2n1 | . | . | . | . | . | .
Cc1cc(C(=O)N2CCCC(C(=O)c3ccc4ccccc4c3)C2)nn1C (stereo not drawn) | . | . | ? | . | . | 20.6µM
CCOc1ccc(C(=O)Nc2ccc(N3CCN(C)CC3)cc2)cc1 | ? | . | . | ? | . | .
COC[C@@H]1CN(S(=O)(=O)c2ccc(C)cc2)C[C@H]1c1nc(C)no1 | . | / | / | / | / | /
O=C(CSc1nc2ccccc2c(=O)n1Cc1ccc(F)cc1)NCc1cccs1 | . | 5µM | . | . | 2.8µM | .
COc1ccccc1N1CCN(C(c2cccs2)C(C)NC(=O)c2ccncc2)CC1 (stereo not drawn) | . | . | 21µM | . | . | ?
COc1ccc(NC(=O)Nc2ccc(F)c(Cl)c2)cc1 | . | ? | ? | ? | ? | 16µM
O=C(Nc1ccc(Cl)c(C(F)(F)F)c1)C1Cc2c(-c3ccc4c(c3)OCO4)ccnc2O1 (stereo not drawn) | . | / | 23µM | / | / | ?
CCc1ccc2oc(-c3cc(NC(=O)c4cc(OC)c(OC)c(OC)c4)ccc3O)nc2c1 | . | / | ? | / | / | ?

Screening data (PubChem)
